Residue numbers refer to the chain shown, from its start.
Key:
Test in all cases: PBM; 200 nM protein, PBS
Settings in all cases: dsDNA, one strand shown
[1] = target: SHOX (Homo sapiens, UniProt O15266 103-189)
[2] = target: HOXC10 (Homo sapiens, UniProt Q9NYD6 254-340)
[3] = target: ALX1 (Homo sapiens, UniProt Q15699 118-204, L144V)
[4] = target: ALX3 (Homo sapiens, UniProt O95076 139-225, N203Q)
[5] = target: SHOX (Homo sapiens, UniProt O15266 103-189, R173C)
[6] = target: ALX1 (Homo sapiens, UniProt Q15699 118-204, L144R)
Chain of ALX1 (Homo sapiens, UniProt Q15699 118-204, L144R) (Q15699 118-204 L144R): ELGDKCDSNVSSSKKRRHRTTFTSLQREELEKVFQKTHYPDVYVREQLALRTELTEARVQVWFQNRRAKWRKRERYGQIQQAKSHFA

[7] = target: HOXC10 (Homo sapiens, UniProt Q9NYD6 254-340, K271E)
Chain of HOXC10 (Homo sapiens, UniProt Q9NYD6 254-340, K271E) (Q9NYD6 254-340 K271E): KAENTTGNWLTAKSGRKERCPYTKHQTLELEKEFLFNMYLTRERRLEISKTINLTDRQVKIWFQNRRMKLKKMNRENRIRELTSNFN

[8] = target: ALX3 (Homo sapiens, UniProt O95076 139-225)
Chain of ALX3 (Homo sapiens, UniProt O95076 139-225) (O95076 139-225): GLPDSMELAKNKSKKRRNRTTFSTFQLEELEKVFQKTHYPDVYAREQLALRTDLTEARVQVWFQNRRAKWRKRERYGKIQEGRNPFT

[9] = target: ALX3 (Homo sapiens, UniProt O95076 139-225, L168Q)
Chain of ALX3 (Homo sapiens, UniProt O95076 139-225, L168Q) (O95076 139-225 L168Q): as the sequence (O95076 139-225) above, with L30Q counted along it

[10] = target: ALX3 (Homo sapiens, UniProt O95076 139-225, L168V)
Chain of ALX3 (Homo sapiens, UniProt O95076 139-225, L168V) (O95076 139-225 L168V): as the sequence (O95076 139-225) above, with L30V counted along it

[11] = target: ALX1 (Homo sapiens, UniProt Q15699 118-204)
Chain of ALX1 (Homo sapiens, UniProt Q15699 118-204) (Q15699 118-204): as the sequence (Q15699 118-204 L144R) above, with R27L counted along it

[12] = target: ALX3 (Homo sapiens, UniProt O95076 139-225, N203S)
Chain of ALX3 (Homo sapiens, UniProt O95076 139-225, N203S) (O95076 139-225 N203S): as the sequence (O95076 139-225) above, with N65S counted along it

[13] = target: T1, PAX4 (Homo sapiens, UniProt O43316 9-242, R200K)
T1 sequence: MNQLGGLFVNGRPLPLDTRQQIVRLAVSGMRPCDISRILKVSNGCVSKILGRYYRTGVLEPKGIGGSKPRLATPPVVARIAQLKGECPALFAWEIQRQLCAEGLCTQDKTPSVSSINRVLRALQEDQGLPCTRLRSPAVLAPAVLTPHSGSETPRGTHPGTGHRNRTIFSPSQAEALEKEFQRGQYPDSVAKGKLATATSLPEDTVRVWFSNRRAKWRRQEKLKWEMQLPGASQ

[14] = target: T2, PAX4 (Homo sapiens, UniProt O43316 9-242)
T2 sequence: T1 sequence with K192R

[15] = target: T3, PAX4 (Homo sapiens, UniProt O43316 9-242, R200Q)
T3 sequence: T1 sequence with K192Q

[16] = target: T4, PAX4 (Homo sapiens, UniProt O43316 9-242, F177V)
T4 sequence: T1 sequence with F169V, K192R

[17] = target: T5, PAX4 (Homo sapiens, UniProt O43316 9-242, F177Y)
T5 sequence: T1 sequence with F169Y, K192R

[18] = target: T6, PAX4 (Homo sapiens, UniProt O43316 9-242, R227W)
T6 sequence: T1 sequence with K192R, R219W

[19] = target: NKX3-2 (Homo sapiens, UniProt P78367 192-278, P234S)
Chain of NKX3-2 (Homo sapiens, UniProt P78367 192-278, P234S) (P78367 192-278 P234S): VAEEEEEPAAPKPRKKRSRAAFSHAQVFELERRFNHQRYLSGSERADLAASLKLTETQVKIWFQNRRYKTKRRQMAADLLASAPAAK

[20] = target: NKX3-2 (Homo sapiens, UniProt P78367 192-278)
Chain of NKX3-2 (Homo sapiens, UniProt P78367 192-278) (P78367 192-278): as the sequence (P78367 192-278 P234S) above, with S43P counted along it

[21] = target: HOXB9 (Homo sapiens, UniProt P17482 171-250)
Chain of HOXB9 (P17482 171-250): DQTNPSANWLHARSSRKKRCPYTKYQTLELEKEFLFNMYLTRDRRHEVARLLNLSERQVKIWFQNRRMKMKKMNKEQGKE

[22] = target: PRRX1 (Homo sapiens, UniProt P54821 80-166, F113S)
Chain of PRRX1 (Homo sapiens, UniProt P54821 80-166, F113S) (P54821 80-166 F113S): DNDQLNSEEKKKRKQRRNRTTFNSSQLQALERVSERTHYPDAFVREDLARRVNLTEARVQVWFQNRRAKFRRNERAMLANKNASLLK

[23] = target: PITX2 (Homo sapiens, UniProt Q99697 72-157)
[24] = target: PRRX1 (Homo sapiens, UniProt P54821 80-166)
Chain of PRRX1 (Homo sapiens, UniProt P54821 80-166) (P54821 80-166): as the sequence (P54821 80-166 F113S) above, with S34F counted along it

[25] = target: T7, NKX2-6 (Homo sapiens, UniProt A6NCS4 118-204, R150C)
T7 sequence: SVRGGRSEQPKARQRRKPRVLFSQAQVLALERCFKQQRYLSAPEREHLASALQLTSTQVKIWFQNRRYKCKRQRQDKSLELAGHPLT

[26] = target: HOXC9 (Homo sapiens, UniProt P31274 178-260, K195R)
Chain of HOXC9 (Homo sapiens, UniProt P31274 178-260, K195R) (P31274 178-260 K195R): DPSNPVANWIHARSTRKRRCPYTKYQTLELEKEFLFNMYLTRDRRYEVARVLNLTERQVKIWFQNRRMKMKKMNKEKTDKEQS

[27] = target: HOXC9 (Homo sapiens, UniProt P31274 178-260)
Chain of HOXC9 (Homo sapiens, UniProt P31274 178-260) (P31274 178-260): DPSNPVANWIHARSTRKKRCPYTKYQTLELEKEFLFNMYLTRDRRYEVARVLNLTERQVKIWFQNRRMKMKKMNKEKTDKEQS

[28] = target: HOXC9 (Homo sapiens, UniProt P31274 178-260, R193K)
Chain of HOXC9 (Homo sapiens, UniProt P31274 178-260, R193K) (P31274 178-260 R193K): as the sequence (P31274 178-260) above, with R16K counted along it

[29] = target: HOXC9 (Homo sapiens, UniProt P31274 178-260, R222W)
Chain of HOXC9 (Homo sapiens, UniProt P31274 178-260, R222W) (P31274 178-260 R222W): as the sequence (P31274 178-260) above, with R45W counted along it

[30] = target: HOXA2 (Homo sapiens, UniProt O43364 129-215, R185T)
Chain of HOXA2 (Homo sapiens, UniProt O43364 129-215, R185T) (O43364 129-215 R185T): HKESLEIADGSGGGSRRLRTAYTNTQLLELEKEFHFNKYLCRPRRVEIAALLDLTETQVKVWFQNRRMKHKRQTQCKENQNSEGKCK

[31] = target: HOXA2 (Homo sapiens, UniProt O43364 129-215, R185K)
Chain of HOXA2 (Homo sapiens, UniProt O43364 129-215, R185K) (O43364 129-215 R185K): as the sequence (O43364 129-215 R185T) above, with T57K counted along it

[32] = target: HOXA2 (Homo sapiens, UniProt O43364 129-215, Y150S)
Chain of HOXA2 (Homo sapiens, UniProt O43364 129-215, Y150S) (O43364 129-215 Y150S): as the sequence (O43364 129-215 R185T) above, with Y22S, T57R counted along it

[33] = target: HOXA2 (Homo sapiens, UniProt O43364 129-215)
Chain of HOXA2 (Homo sapiens, UniProt O43364 129-215) (O43364 129-215): as the sequence (O43364 129-215 R185T) above, with T57R counted along it

Chain of SHOX (Homo sapiens, UniProt O15266 103-189) (O15266 103-189): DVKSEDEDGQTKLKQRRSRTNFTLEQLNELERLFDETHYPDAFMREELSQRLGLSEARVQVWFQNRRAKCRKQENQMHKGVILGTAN
Chain of SHOX (Homo sapiens, UniProt O15266 103-189, R173C) (O15266 103-189 R173C): as the sequence (O15266 103-189) above, with R71C counted along it
Chain of HOXC10 (Homo sapiens, UniProt Q9NYD6 254-340) (Q9NYD6 254-340): as the sequence (Q9NYD6 254-340 K271E) above, with E18K counted along it
Chain of ALX3 (Homo sapiens, UniProt O95076 139-225, N203Q) (O95076 139-225 N203Q): as the sequence (O95076 139-225) above, with N65Q counted along it
Chain of ALX1 (Homo sapiens, UniProt Q15699 118-204, L144V) (Q15699 118-204 L144V): as the sequence (Q15699 118-204 L144R) above, with R27V counted along it

GCCTGCCC
binding signal [1]: 7.04 upbm affinity estimate (log intensity, higher = more binding, comparable within an allelic series)
binding signal [2]: 10.1 upbm affinity estimate (log intensity, higher = more binding, comparable within an allelic series)
binding signal [3]: 6.56 upbm affinity estimate (log intensity, higher = more binding, comparable within an allelic series)
binding signal [4]: 7.64 upbm affinity estimate (log intensity, higher = more binding, comparable within an allelic series)
binding signal [5]: 7.13 upbm affinity estimate (log intensity, higher = more binding, comparable within an allelic series)
binding signal [6]: 6.58 upbm affinity estimate (log intensity, higher = more binding, comparable within an allelic series)
binding signal [7]: 10 upbm affinity estimate (log intensity, higher = more binding, comparable within an allelic series)
binding signal [8]: 7.67 upbm affinity estimate (log intensity, higher = more binding, comparable within an allelic series)
binding signal [9]: 7.69 upbm affinity estimate (log intensity, higher = more binding, comparable within an allelic series)
binding signal [10]: 7.69 upbm affinity estimate (log intensity, higher = more binding, comparable within an allelic series)
binding signal [11]: 6.62 upbm affinity estimate (log intensity, higher = more binding, comparable within an allelic series)
binding signal [12]: 7.72 upbm affinity estimate (log intensity, higher = more binding, comparable within an allelic series)

GGGAACCC
binding signal [1]: 7.2 upbm affinity estimate (log intensity, higher = more binding, comparable within an allelic series)
binding signal [13]: 9.42 upbm affinity estimate (log intensity, higher = more binding, comparable within an allelic series)
binding signal [14]: 9.42 upbm affinity estimate (log intensity, higher = more binding, comparable within an allelic series)
binding signal [15]: 9.62 upbm affinity estimate (log intensity, higher = more binding, comparable within an allelic series)
binding signal [5]: 7.06 upbm affinity estimate (log intensity, higher = more binding, comparable within an allelic series)
binding signal [16]: 9.39 upbm affinity estimate (log intensity, higher = more binding, comparable within an allelic series)
binding signal [17]: 9.36 upbm affinity estimate (log intensity, higher = more binding, comparable within an allelic series)
binding signal [18]: 9.48 upbm affinity estimate (log intensity, higher = more binding, comparable within an allelic series)

ACGGGGCC
binding signal [1]: 7.07 upbm affinity estimate (log intensity, higher = more binding, comparable within an allelic series)
binding signal [2]: 10.1 upbm affinity estimate (log intensity, higher = more binding, comparable within an allelic series)
binding signal [5]: 7.17 upbm affinity estimate (log intensity, higher = more binding, comparable within an allelic series)
binding signal [7]: 10.1 upbm affinity estimate (log intensity, higher = more binding, comparable within an allelic series)
binding signal [19]: 10.8 upbm affinity estimate (log intensity, higher = more binding, comparable within an allelic series)
binding signal [20]: 10.8 upbm affinity estimate (log intensity, higher = more binding, comparable within an allelic series)

GATATGTA
binding signal [1]: 8.18 upbm affinity estimate (log intensity, higher = more binding, comparable within an allelic series)
binding signal [21]: 9.76 upbm affinity estimate (log intensity, higher = more binding, comparable within an allelic series)
binding signal [5]: 7.81 upbm affinity estimate (log intensity, higher = more binding, comparable within an allelic series)

CCCGGCAC
binding signal [1]: 7.01 upbm affinity estimate (log intensity, higher = more binding, comparable within an allelic series)
binding signal [22]: 9.16 upbm affinity estimate (log intensity, higher = more binding, comparable within an allelic series)
binding signal [23]: 7.81 upbm affinity estimate (log intensity, higher = more binding, comparable within an allelic series)
binding signal [5]: 7.19 upbm affinity estimate (log intensity, higher = more binding, comparable within an allelic series)
binding signal [24]: 9.19 upbm affinity estimate (log intensity, higher = more binding, comparable within an allelic series)

CACCACCC
binding signal [1]: 7.17 upbm affinity estimate (log intensity, higher = more binding, comparable within an allelic series)
binding signal [13]: 9.48 upbm affinity estimate (log intensity, higher = more binding, comparable within an allelic series)
binding signal [14]: 9.49 upbm affinity estimate (log intensity, higher = more binding, comparable within an allelic series)
binding signal [25]: 9.46 upbm affinity estimate (log intensity, higher = more binding, comparable within an allelic series)
binding signal [15]: 9.54 upbm affinity estimate (log intensity, higher = more binding, comparable within an allelic series)
binding signal [5]: 7.25 upbm affinity estimate (log intensity, higher = more binding, comparable within an allelic series)
binding signal [16]: 9.4 upbm affinity estimate (log intensity, higher = more binding, comparable within an allelic series)
binding signal [17]: 9.47 upbm affinity estimate (log intensity, higher = more binding, comparable within an allelic series)
binding signal [18]: 9.4 upbm affinity estimate (log intensity, higher = more binding, comparable within an allelic series)

CCCCCGGG
binding signal [1]: 6.93 upbm affinity estimate (log intensity, higher = more binding, comparable within an allelic series)
binding signal [26]: 9.28 upbm affinity estimate (log intensity, higher = more binding, comparable within an allelic series)
binding signal [27]: 9.39 upbm affinity estimate (log intensity, higher = more binding, comparable within an allelic series)
binding signal [5]: 6.97 upbm affinity estimate (log intensity, higher = more binding, comparable within an allelic series)
binding signal [28]: 9.25 upbm affinity estimate (log intensity, higher = more binding, comparable within an allelic series)
binding signal [29]: 9.53 upbm affinity estimate (log intensity, higher = more binding, comparable within an allelic series)

CGCCCGAC
binding signal [1]: 7.09 upbm affinity estimate (log intensity, higher = more binding, comparable within an allelic series)
binding signal [30]: 7.5 upbm affinity estimate (log intensity, higher = more binding, comparable within an allelic series)
binding signal [5]: 7.2 upbm affinity estimate (log intensity, higher = more binding, comparable within an allelic series)
binding signal [31]: 10.3 upbm affinity estimate (log intensity, higher = more binding, comparable within an allelic series)
binding signal [32]: 10.6 upbm affinity estimate (log intensity, higher = more binding, comparable within an allelic series)
binding signal [33]: 7.16 upbm affinity estimate (log intensity, higher = more binding, comparable within an allelic series)
